The AC50 is the concentration giving half of the maximal activity seen.

The structures appear in SMILES notation. Inconclusive results are not listed. Activity calls are given as the source filed them. How the source made its calls, unless noted: active means hit-call score of the fitted dose curve at least 0.9, where 1 is the maximum; inactive means score below 0.9.

The text below walks through data of PubChem BioAssay (EPA / NIEHS).

The target of test [1] is Peroxisome proliferator-activated receptor gamma (Homo sapiens) (UniProt P37231). As to the kind of experiment: OT_PPARg_PPARgSRC1_0480: Odyssey Thera (OT) 8-hour Protein-Complementation Assay for Peroxisome Proliferator-activated Receptor Gamma / SRC-1 Co-activator (AID 2283387; active means hit-call score of the fitted dose curve at least 0.9, where 1 is the maximum;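 further: nuclear to cytoplasmic split Venus YFP fluorescence ratio reporting PPARg SRC-1 interaction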). The method in brief: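 Read-out: 488 nm N/C fluorescence ratio from complemented Venus YFP fragments, ≥350 cells per image, gain-of-signal fitted against DMSO baseline. Fusions of PPARg/SRC-1 with IFP1/IFP2 expressed transiently in HEK293T; compounds applied 8 h.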

The target is the same in test [2]. As to the kind of experiment: OT_PPARg_PPARgSRC1_1440: Odyssey Thera (OT) 24-hour Protein-Complementation Assay for Peroxisome Proliferator-activated Receptor Gamma/ SRC-1 Co-activator (AID 2283388; active means hit-call score of the fitted dose curve at least 0.9, where 1 is the maximum;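 further: nuclear to cytoplasmic ratio of reconstituted Venus YFP fluorescence in fixed imaged cells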). The procedure, abridged:
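Cells carrying the PPARg/SRC-1 fragment-complementation reporter receive compound for 24 hours, are fixed and counterstained with Draq5, then imaged. Increased nuclear relative to cytoplasmic YFP fluorescence above DMSO baseline indicates binding activity.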

Test [3] in a line: CEETOX_H295R_11DCORT: CeeTox H295R High-throughput Steroidogenesis Assay for 11-Deoxycortisol (11DCORT) (AID 2283432). The note with it: actives raise or lower the signal. The method in brief: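 H295R cells; 10 uM forskolin prestim 48 h; compound in 0.1% DMSO 48 h; media extracted with MTBE; 11-deoxycortisol by LC-MS/MS, 7-point standard curve; gain/loss vs DMSO baseline; viability by MTT in same wells.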

Test [4] is described as follows: CEETOX_H295R_OHPREG: CeeTox H295R High-throughput Steroidogenesis Assay for OH-Pregnenolone (OHPREG) (AID 2283434). The note with it: actives raise or lower the signal. The procedure, abridged: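 H295R cells pre-stimulated 48 h with 10 uM forskolin, then exposed 48 h to chemical in 0.1% DMSO. 17alpha-hydroxypregnenolone in medium quantified by MTBE extraction and HPLC-MS/MS; bidirectional fit versus DMSO, viability checked by MTT.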

A short description of test [5]: CEETOX_H295R_CORTIC: CeeTox H295R High-throughput Steroidogenesis Assay for Corticosterone (CORTIC) (AID 2283437).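 Further: corticosterone secreted into medium quantified by mass spectrometry.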 The following applies: actives raise or lower the signal. The method in brief: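 H295R adrenal cells prestimulated 48 hours with 10 uM forskolin, then exposed 48 hours to chemical in 0.1% DMSO. Corticosterone in medium measured by HPLC-MS/MS after MTBE extraction; MTT viability in the same wells; bidirectional fit versus DMSO.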

The nature of test [6]: CEETOX_H295R_CORTISOL: CeeTox H295R High-throughput Steroidogenesis Assay for Cortisol (AID 2283438).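 Further: cortisol secreted into medium quantified by LC-MS/MS.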 The following applies: actives raise or lower the signal. The method in brief: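 Human adrenocortical H295R cells (passage ≤10) received test chemicals for 48 h after forskolin priming. Secreted cortisol was measured by LC-MS/MS.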
Test [7] in a line: CEETOX_H295R_DOC: CeeTox H295R High-throughput Steroidogenesis Assay for DOC (AID 2283439). The following applies: actives raise or lower the signal. The method in brief: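 Secreted DOC was quantified from H295R media by HPLC-MS/MS after 48 h chemical exposure following 48 h forskolin (10 uM) prestimulation. Values were fitted in both directions relative to DMSO, the negative control and baseline.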

A short description of test [8]: CEETOX_H295R_PROG: CeeTox H295R High-throughput Steroidogenesis Assay for Progesterone (PROG) (AID 2283442).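 On AC50: human H295R adrenal cells primed with 10 µM forskolin before dosing.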 The following applies: actives raise or lower the signal. The procedure, abridged: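 Measured analyte is progesterone secreted by H295R cells at 48 h of chemical treatment, following 10 uM forskolin priming. Quantitation used HPLC-MS/MS against a 7-point standard curve; cytotoxicity was checked by MTT absorbance.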

Read-out in test [9]: Tumor necrosis factor receptor superfamily member 6 (Homo sapiens) (UniProt P25445)
Put plainly: LTEA_HepaRG_FAS: Life Technologies and Expression Analysis (LTEA) Assay for Fas cell surface death receptor (FAS) using HepaRG (AID 2283447). The following applies: mRNA level, 48 h; actives raise or lower the signal. The procedure, abridged: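 Differentiated HepaRG cells in serum-free induction medium were exposed 48 h to 8 half-log concentrations up to 100 uM in 0.5% DMSO, in duplicate. FAS mRNA was measured by qRT-PCR normalised to ACTB, GAPDH and POLR2A; bidirectional fit versus DMSO.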

Read-out in test [10]: Fatty acid synthase (Homo sapiens) (UniProt P49327)
As to the kind of experiment: LTEA_HepaRG_FASN: Life Technologies and Expression Analysis (LTEA) Assay for Fatty Acid Synthase (FASN) using HepaRG (AID 2283448).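 On AC50: differentiated human HepaRG liver cells in serum-free induction medium.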 The following applies: mRNA level, 48 h; actives raise or lower the signal. The method in brief: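 Transcript-level assay: HepaRG liver cells are treated for 48 h across an eight-point range topping at 100 uM, and FASN mRNA, normalized to three housekeeping genes, is compared with DMSO controls in both directions.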

Read-out in test [11]: Cyclin Dependent Kinase Inhibitor 1A (CDKN1A), CDKN1A (gene 1026)
Put plainly: LTEA_HepaRG_CDKN1A: Life Technologies and Expression Analysis (LTEA) Assay for Cyclin Dependent Kinase Inhibitor 1A (CDKN1A) using HepaRG (AID 2283450). The following applies: mRNA level, 48 h; actives raise or lower the signal. The procedure, abridged: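 Gain or loss of CDKN1A transcript is scored by bidirectional fitting against 0.5% DMSO vehicle. Human HepaRG cultures receive chemicals for 48 h across an 8-point series peaking at 100 uM; expression comes from qRT-PCR.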

Read-out in test [12]: Cyclin D1 (CCND1), CCND1 (gene 595)
As to the kind of experiment: LTEA_HepaRG_CCND1: Life Technologies and Expression Analysis (LTEA) Assay for Cyclin D1 (CCND1) using HepaRG (AID 2283451).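 On AC50: differentiated human HepaRG liver cells in serum-free induction medium; TaqMan qRT-PCR transcript level normalised to ACTB GAPDH and POLR2A housekeeping genes.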 The following applies: mRNA level, 48 h; actives raise or lower the signal. The procedure, abridged: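 Expression change is measured by qRT-PCR in HepaRG cells after 48 h treatment across eight concentrations topping at 100 uM, with duplicate wells and DMSO (0.5%) serving as baseline for bidirectional fitting.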

Read-out in test [13]: catalase (CAT), CAT (gene 847)
As to the kind of experiment: LTEA_HepaRG_CAT: Life Technologies and Expression Analysis (LTEA) Assay for catalase (CAT) using HepaRG (AID 2283452). The following applies: mRNA level, 48 h; actives raise or lower the signal. The method in brief: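 HepaRG cells in serum-free induction medium, 0.5% DMSO vehicle, exposed 48 h in duplicate over 8 half-log concentrations from 100 uM. CAT mRNA measured by qRT-PCR, normalized to ACTB, GAPDH, POLR2A; bidirectional fit versus DMSO.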

Read-out in test [14]: flavin-containing dimethylaniline monooxygenases 3 (FMO3), FMO3 (gene 2328)
Put plainly: LTEA_HepaRG_FMO3: Life Technologies and Expression Analysis (LTEA) Assay for flavin-containing dimethylaniline monooxygenases 3 (FMO3) using HepaRG (AID 2283453).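 On AC50: differentiated human HepaRG liver cells in serum-free induction medium; FMO3 transcript by TaqMan qRT-PCR normalized to ACTB GAPDH and POLR2A.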 The following applies: mRNA level, 48 h; actives raise or lower the signal. The procedure, abridged: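 HepaRG, 48 h exposure, 8-pt half-log series from 100 uM, 0.5% DMSO vehicle, duplicates; FMO3 transcript by Fluidigm TaqMan qRT-PCR, housekeeping-normalized; gain/loss fit vs DMSO.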

Read-out in test [15]: Cytochrome P450 (CYP1A1), CYP1A1 (gene 1543)
Put plainly: LTEA_HepaRG_CYP1A1: Life Technologies and Expression Analysis (LTEA) Assay for Cytochrome P450 (CYP1A1) using HepaRG (AID 2283454). The note with it: mRNA level, 48 h; actives raise or lower the signal. The method in brief: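 Using HepaRG cultures with 0.5% DMSO as vehicle, eight-concentration exposures (max 100 uM) lasted 48 h. Transcript levels were measured by TaqMan qRT-PCR and normalized to ACTB, GAPDH and POLR2A.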

Read-out in test [16]: CFLAR gene, CFLAR (gene 8837)
Put plainly: LTEA_HepaRG_CFLAR: Life Technologies and Expression Analysis (LTEA) Assay for CFLAR gene using HepaRG (AID 2283455). The following applies: mRNA level, 48 h; actives raise or lower the signal. The procedure, abridged:
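Differentiated HepaRG cells in serum-free induction medium were exposed 48 h in duplicate to eight half-log concentrations up to 100 uM in 0.5% DMSO; mRNA measured by TaqMan qRT-PCR, normalized to ACTB, GAPDH, POLR2A; bidirectional fitting versus DMSO.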

Read-out in test [17]: Forkhead box O1 (FOXO1), FOXO1 (gene 2308)
Put plainly: LTEA_HepaRG_FOXO1: Life Technologies and Expression Analysis (LTEA) Assay for Forkhead box O1 (FOXO1) using HepaRG (AID 2283456). The note with it: mRNA level, 48 h; actives raise or lower the signal. The procedure, abridged:
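Differentiated HepaRG cells, in serum-free induction medium with 0.5% DMSO, exposed 48 h in duplicate to 8-point half-log series from 100 uM. FOXO1 mRNA measured by TaqMan qRT-PCR, normalized to ACTB, GAPDH, POLR2A; bidirectional fit versus DMSO.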

Test [18] in a line: CEETOX_H295R_ANDR: CeeTox H295R High-throughput Steroidogenesis Assay for Androstenedione (ANDR) (AID 2283436). The note with it: actives raise or lower the signal. The procedure, abridged:
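H295R cells, following OECD 456 with minor changes, exposed to chemicals for 48 h. Androstenedione in the medium was quantified by HPLC-MS/MS after MTBE extraction. Fitting was bidirectional versus DMSO; chemicals were diluted until MTT viability was ≥70%.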

Test [19] in a line: CEETOX_H295R_TESTO: CeeTox H295R High-throughput Steroidogenesis Assay for Testosterone (TESTO) (AID 2283457). The following applies: actives raise or lower the signal. The procedure, abridged: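 Steroidogenesis in H295R cells following OECD 456 with minor changes; 48 h exposure. Medium testosterone by HPLC-MS/MS, DMSO as baseline, with MTT viability run in parallel.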

Chain of Peroxisome proliferator-activated receptor gamma (Homo sapiens) (P37231 whole entry, looked up, the tested form may be a part): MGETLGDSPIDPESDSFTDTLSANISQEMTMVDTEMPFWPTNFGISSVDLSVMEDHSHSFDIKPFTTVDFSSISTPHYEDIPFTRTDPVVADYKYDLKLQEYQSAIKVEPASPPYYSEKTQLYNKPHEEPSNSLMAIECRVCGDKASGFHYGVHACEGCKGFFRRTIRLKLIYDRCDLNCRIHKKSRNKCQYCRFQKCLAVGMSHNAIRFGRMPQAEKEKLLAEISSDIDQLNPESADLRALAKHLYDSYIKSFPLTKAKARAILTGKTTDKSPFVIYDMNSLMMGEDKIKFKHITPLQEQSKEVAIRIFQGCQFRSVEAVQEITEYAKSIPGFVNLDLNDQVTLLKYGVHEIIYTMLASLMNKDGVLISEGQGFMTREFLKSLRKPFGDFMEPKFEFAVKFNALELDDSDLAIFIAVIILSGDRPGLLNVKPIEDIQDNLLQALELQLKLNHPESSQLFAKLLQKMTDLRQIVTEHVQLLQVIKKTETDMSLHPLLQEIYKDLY
Chain of Fatty acid synthase (Homo sapiens) (P49327 whole entry, looked up): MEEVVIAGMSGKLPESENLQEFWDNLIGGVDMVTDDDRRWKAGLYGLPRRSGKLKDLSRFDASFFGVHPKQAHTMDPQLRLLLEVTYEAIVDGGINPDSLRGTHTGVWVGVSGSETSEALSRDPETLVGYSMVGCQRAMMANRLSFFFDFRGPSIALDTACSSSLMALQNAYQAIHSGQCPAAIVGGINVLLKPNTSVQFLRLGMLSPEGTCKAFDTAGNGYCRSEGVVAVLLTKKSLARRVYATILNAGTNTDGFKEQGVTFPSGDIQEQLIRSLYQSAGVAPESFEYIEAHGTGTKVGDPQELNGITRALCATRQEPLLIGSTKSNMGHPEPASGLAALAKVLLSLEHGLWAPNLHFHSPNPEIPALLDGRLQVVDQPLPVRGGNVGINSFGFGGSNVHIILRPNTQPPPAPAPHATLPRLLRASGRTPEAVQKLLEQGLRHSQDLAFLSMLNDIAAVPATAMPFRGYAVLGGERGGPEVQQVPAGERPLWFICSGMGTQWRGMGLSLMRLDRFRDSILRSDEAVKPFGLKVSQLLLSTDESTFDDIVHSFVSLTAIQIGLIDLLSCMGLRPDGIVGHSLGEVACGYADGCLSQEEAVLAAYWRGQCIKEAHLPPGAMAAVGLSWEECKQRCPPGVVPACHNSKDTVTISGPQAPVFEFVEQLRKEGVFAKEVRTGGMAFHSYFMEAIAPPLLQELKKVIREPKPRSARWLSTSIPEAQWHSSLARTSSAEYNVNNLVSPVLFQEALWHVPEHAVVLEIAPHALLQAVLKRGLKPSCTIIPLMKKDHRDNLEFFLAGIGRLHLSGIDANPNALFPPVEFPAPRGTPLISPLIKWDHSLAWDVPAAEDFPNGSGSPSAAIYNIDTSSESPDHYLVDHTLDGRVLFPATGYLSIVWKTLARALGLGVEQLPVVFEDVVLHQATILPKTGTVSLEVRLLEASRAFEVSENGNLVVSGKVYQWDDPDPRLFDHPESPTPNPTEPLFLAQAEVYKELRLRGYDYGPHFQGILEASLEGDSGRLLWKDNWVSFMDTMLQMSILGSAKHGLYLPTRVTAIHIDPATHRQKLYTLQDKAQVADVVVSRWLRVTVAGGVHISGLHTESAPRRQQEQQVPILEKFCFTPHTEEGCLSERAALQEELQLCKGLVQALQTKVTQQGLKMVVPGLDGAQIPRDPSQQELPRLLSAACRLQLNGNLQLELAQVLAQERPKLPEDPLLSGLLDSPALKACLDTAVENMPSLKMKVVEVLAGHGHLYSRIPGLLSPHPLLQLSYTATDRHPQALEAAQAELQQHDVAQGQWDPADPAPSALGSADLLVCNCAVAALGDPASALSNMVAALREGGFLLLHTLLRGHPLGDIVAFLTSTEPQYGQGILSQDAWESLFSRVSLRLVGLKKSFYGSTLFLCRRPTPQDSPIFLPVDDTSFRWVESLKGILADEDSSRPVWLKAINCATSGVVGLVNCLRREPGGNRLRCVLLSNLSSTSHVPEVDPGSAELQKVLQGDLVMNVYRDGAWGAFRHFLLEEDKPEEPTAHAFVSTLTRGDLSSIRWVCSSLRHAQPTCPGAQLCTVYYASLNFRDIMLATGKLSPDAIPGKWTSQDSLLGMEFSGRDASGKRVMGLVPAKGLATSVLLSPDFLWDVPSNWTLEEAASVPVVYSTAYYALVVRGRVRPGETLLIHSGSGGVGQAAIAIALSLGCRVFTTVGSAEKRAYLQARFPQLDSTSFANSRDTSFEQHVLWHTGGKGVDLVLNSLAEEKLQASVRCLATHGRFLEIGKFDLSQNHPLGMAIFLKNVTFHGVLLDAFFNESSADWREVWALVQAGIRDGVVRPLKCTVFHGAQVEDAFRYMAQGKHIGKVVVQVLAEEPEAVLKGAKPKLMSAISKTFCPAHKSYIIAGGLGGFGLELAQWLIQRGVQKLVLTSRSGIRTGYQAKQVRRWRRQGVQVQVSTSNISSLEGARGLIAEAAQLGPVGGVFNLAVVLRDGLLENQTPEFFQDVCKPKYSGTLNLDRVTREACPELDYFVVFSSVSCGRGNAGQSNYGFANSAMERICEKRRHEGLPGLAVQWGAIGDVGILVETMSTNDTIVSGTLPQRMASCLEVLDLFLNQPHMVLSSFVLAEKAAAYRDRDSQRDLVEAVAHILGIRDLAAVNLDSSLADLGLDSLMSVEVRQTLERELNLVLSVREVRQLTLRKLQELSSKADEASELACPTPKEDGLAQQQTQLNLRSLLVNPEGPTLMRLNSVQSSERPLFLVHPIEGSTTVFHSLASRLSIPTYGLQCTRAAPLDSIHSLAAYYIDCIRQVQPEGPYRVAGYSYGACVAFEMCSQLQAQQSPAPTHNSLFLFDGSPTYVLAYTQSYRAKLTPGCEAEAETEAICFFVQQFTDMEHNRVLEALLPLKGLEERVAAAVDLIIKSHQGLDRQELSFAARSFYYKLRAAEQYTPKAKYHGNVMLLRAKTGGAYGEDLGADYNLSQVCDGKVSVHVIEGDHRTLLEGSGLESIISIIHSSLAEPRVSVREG

On to `COc1nc(NC(C)C)nc(NC(C)C)n1`, for which the call in [1], in test [2], in test [3], in [4], in test [5] and in [6] was inactive. The compound was called inactive in test [7], in test [8], in [9], in test [10], in test [11] and in [12]. For the same compound, the compound was classed as inactive in test [13], in test [14], in [16] and in test [17]. For the same compound, the AC50 in test [15] is 36 µM (active).
Regarding `CCON=C(CC)C1=C(O)CC(c2c(C)cc(C)cc2C)CC1=O` (stereo not given), the compound was called inactive in test [1], in test [2], in [3], in [4], in [18] and in test [5]. Also, the result in test [6], in [7], in [8], in test [9], in test [12] and in [13] was inactive. In addition, the result in [14], in test [15], in [16], in test [17] and in test [19] was inactive. In addition, in [10], the AC50 was 50 µM (active).
Consider `CNC(=S)S`, for which the outcome in test [1], in test [2], in [3], in [4], in test [5] and in test [6] was inactive. The outcome in test [7], in [8], in [9], in test [10], in test [12] and in [13] was inactive. The outcome in test [14], in [16] and in test [17] was inactive. Moreover, the AC50 in [15] is 50 µM (active).
On to `N#CC(CCc1ccc(Cl)cc1)(Cn1cncn1)c1ccccc1` (stereo not given), for which the compound was called inactive in test [1], in [2], in test [3], in [4], in test [18] and in [5]. For the same compound, the compound was called inactive in test [7], in test [16] and in test [19]. Moreover, the AC50 was 0.386 µM (active) in [6]; 0.627 µM (active) in [8]; 76.1 µM (active) in test [9]; 91.1 µM (active) in test [10]; 71.5 µM (active) in test [12]; 54.5 µM (active) in [13]. Besides, the AC50 in test [14] was 72.9 µM (active); in test [15], 9.8 µM (active); in [17], 77.8 µM (active).
For the compound `CC1COC(Cn2cncn2)(c2ccc(Oc3ccc(Cl)cc3)cc2Cl)O1` (stereo not given), the result in test [1], in test [2], in [3], in test [4], in test [5] and in test [8] was inactive. The compound was classed as inactive in test [16]. The AC50 in test [6] was 0.372 µM (active); in [7], 0.334 µM (active); in test [9] it was 17.9 µM (active); in test [10], 29.7 µM (active); in test [12] it was 83.9 µM (active); in [13], 17.4 µM (active). In addition, the results for the AC50 in [14], in [15] and in [17] were 22.2 µM (active), 12.2 µM (active) and 30 µM (active), respectively.
